Screening results: PubChem BioAssay, National Center for Advancing Translational Sciences (NCATS)
An excerpt weighted towards active compounds, which were near 11% of everything screened.
IMPase inh – cell-permeable inhibitors of inositol monophosphatase (IMPase); inhibition (IP1 accumulation), % at 46.1 µM; AID 901; CHO-M1 cells, IP1 accumulation, HTRF TR-FRET ratio; 120,000 tested, under 10 active; active means well fitted curve in the direction sought with a large enough effect in the signal ratio, not every such curve was filed as active; inconclusive means small, poorly fitted or top-dose-only effect, or a change in a side signal; inactive means no such curve, though single readings can be large or run the other way; the % refers to the signal ratio;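 further: cells stimulated with carbachol in lithium chloride buffer; plate controls were DMSO basal wells for no effect and reference inhibitor wells for full effect; higher means more IMPase inhibition seen as more IP1 and lower FRET ratio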
Target sequence (P97697 whole entry, looked up): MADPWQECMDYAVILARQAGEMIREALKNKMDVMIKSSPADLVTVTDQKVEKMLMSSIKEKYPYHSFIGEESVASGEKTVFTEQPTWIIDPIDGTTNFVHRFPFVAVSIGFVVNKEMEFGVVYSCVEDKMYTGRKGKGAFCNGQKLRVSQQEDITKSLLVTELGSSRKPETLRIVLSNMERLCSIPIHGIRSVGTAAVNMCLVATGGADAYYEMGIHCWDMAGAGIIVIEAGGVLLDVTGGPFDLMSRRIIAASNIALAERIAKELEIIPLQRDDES
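Seeded CHO-M1 cells were dosed with compound at up to 46 uM, stimulated with carbachol for 30 min, then lysed in IP-One detection reagents. Higher IP1 lowers the TR-FRET signal.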
IMPase Li cell – IMPase inhibition in cells with lithium potentiation | Potency, µM (highest dose often 59.4 µM), without a hit: at the top dose activity, negative = IMPase inhibition, actives largely listed as inhibitors | actives 0.35% (n = 210,000) | AID 1457 | CHO-M1 cells, IP1 TR-FRET (IP-One), carbachol + lithium; active means well fitted inhibition curve with a large enough effect; inconclusive means small, poorly fitted or top-dose-only effect; inactive means no such curve, though single readings can be large or run the other way;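 further: IP1 builds up when IMPase is blocked and the TR-FRET signal falls; potency means the concentration at half of the fitted maximal effect; plate controls were basal vehicle for no effect and high inhibitor control for full effect; nearly all actives have a fitted effect of over 50% in size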
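Lithium-sensitised IP1 accumulation assay; M1-expressing CHO cells treated 30 min at 37C with compound. Competitive antibody detection by time-resolved FRET followed a 10 min room-temperature lysis step.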
HPGD inh – inhibitors of human 15-hydroxyprostaglandin dehydrogenase (HPGD) | P15428 | purified HPGD, NADH fluorescence kinetic, PGE2 substrate | Potency, µM, inactives show top-dose activity change, negative = inhibition, most hits filed as inhibitors | actives 4.3% (n = 150,000) | AID 894; further: potency means the concentration at half of the fitted maximal effect
Target sequence (P15428 whole entry, looked up): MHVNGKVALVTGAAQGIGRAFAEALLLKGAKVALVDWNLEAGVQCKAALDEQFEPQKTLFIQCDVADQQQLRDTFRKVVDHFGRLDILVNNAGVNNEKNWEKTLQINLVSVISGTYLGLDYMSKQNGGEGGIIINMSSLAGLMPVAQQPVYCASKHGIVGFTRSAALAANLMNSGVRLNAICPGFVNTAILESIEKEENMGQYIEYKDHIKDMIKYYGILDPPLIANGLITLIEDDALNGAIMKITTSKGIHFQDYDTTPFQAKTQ
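20 nM HPGD preincubated 15 min at room temperature with compound in 50 mM Tris-HCl pH 8, 0.01% Tween 20. Started with 1 mM NAD+ and 30 uM prostaglandin E2; NADH fluorescence (360/450 nm) read 5 times over 30-s intervals, last minus first.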
ALDH1A1 inh – blocks purified human ALDH1A1 activity | Potency, µM (series often up to 75.3 µM), for inactives: at the top dose activity, negative = inhibition, hits mostly inhibitors | Purified ALDH1A1, NADH fluorescence, propionaldehyde substrate | P00352 | actives 7.3% (n = 220,000);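 further: potency means the concentration at half of the fitted maximal effect; plate controls were no enzyme wells and a reference inhibitor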
PNC assembly inh – inhibitors of perinucleolar compartment assembly; PC3M PTB-GFP, PNC prevalence imaging, 16 h; hits give low values; activity change (PNC), negative = inhibition, % at 10 µM; actives 3.1% (n = 140,000); AID 2417;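 active means readout at or below -70, meaning at least 70% loss of cells showing the perinucleolar compartment, a nuclear body marking cancer cells; inconclusive means readout between -30 and a set limit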;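 further: plate controls were DMSO wells for no effect and camptothecin positive control wells for full effect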
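Read-out is percentage of cells bearing a perinucleolar compartment, from automated 20x imaging of fixed, Hoechst-stained PC3M PTB-GFP cells. Cells were seeded 4 h, then exposed 16 h to compound (23 nl of library stock) in duplicate plates.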
An asterisk follows results filed as active; u = inconclusive; x = no result given; [ ] = remark or other dose. Unless noted, the call rests on the fitted dose curve; in most records, active means well fitted inhibition curve with a large enough effect (not every such curve was filed as active); inconclusive means small, poorly fitted or top-dose-only effect, or another doubt; inactive means no such curve, though single readings can be large or run the other way. Unless noted, on the % scale 0 is the no-effect control and ±100 the full control effect.

SMILES	IMPase inh	IMPase Li cell	HPGD inh	ALDH1A1 inh	PNC assembly inh
NC(=O)Cn1c2[n+](c3ccccc31)CC(O)CS2 (configuration not stated)	-1	18%[38.3 µM]	-9%	11µM*	-10
O=C(Nc1cccc(S(=O)(=O)N2CCOCC2)c1)c1cnccn1	x	0%	x	7%	x
NC(=O)C[C@@H](N)c1nn[nH]n1	x	-4%	-5%	4%[13.5 µM]	x
CC1=NN(C(C#N)c2c(C)nn(Cc3ccccc3)c2C)C(C)(C)C1 (configuration not stated)	x	1%	x	1%	x
COc1ccc(C(=O)CSc2nc3ccccc3n2CC(=O)NC(C)(C)C)cc1	0	24%[38.3 µM]	-2%	2.2µM*	54
CON(c1nc(N(C)C)nc(N(C)C)n1)S(=O)(=O)c1ccccc1Cl	2	3%[38.3 µM]	-17%	-8%	-100*
Cc1cc(Cl)ccc1OCC(=O)NC1CCCC1	10	-8%[38.3 µM]	14µM*	6%	6
O=C(Nc1cccc(S(=O)(=O)N2CCOCC2)c1)c1ccc(Cl)c([N+](=O)[O-])c1	x	5%	x	-6%	x
c1ccc(-c2cnn3nnnc3n2)cc1	0	0%[38.3 µM]	-14%	11%	-11
O=C(c1ccc(C(F)(F)F)cc1)N1CCCCC1	u	25%[38.3 µM]	2.8µM*	-3%	43
Cn1c(=O)cc(OCCCC(=O)NCc2ccco2)c2ccccc21	2	23%[38.3 µM]	20µM*	20µM*	2
CCc1ccc(S(=O)(=O)NC(=S)Nc2ccccc2)cc1	x	x	x	32µM*	x
CCCCCCn1c(CN2CCN(CCO)CC2)nc2c1c(=O)n(C)c(=O)n2C	8	12%[38.3 µM]	-7%	4µM*	46
COCCn1nnnc1CN1C2CCCC1CC(NC(C)=O)C2 (configuration not stated)	-1	-3%[38.3 µM]	-2%	6%	-18
COCCNC(=O)c1ccccc1NC(=O)c1ccccc1N(C)S(C)(=O)=O	x	-8%	-3%	18%	-111*
COc1ccccc1CNc1ncncc1-c1ccc(N(C)C)cc1	x	5%	u	u	x
O=S(=O)(Nc1ccc2c(c1)OCCO2)c1cnc[nH]1	4	18%[38.3 µM]	-11%	6%	15
COc1cccc(-c2cc(C(=O)NC3CCCC3)no2)c1	15	22%[38.3 µM]	16µM*	u	-2
CCN(Cc1ccccc1)C(=O)CSc1nc(C)cc(C)c1C#N	u	16%	-2%	-3%	23
CCOC(=O)C1C(=O)NC(SCC(=O)Nc2nccs2)=C(C#N)C1c1ccccc1OCC (configuration not stated)	2	3%	13µM*	6.3µM*	201
COc1ccc(-n2c(Cc3cccn3C)nnc2SCC(=O)Nc2ccccc2C)cc1	0	3%[38.3 µM]	-7%	u	18
C/C(Cn1cnc([N+](=O)[O-])n1)=N\NC(=O)c1ccccc1O	x	4%	x	13%	x
CC(C)Cc1cc(C(=O)Nc2sc3c(c2C#N)CCC3)no1	-5	0%[38.3 µM]	u	22µM*	11
Oc1cccc(/C=N/c2c(-c3ccco3)nc3ccccn23)c1	28	13µM*	u	u	-8
COC(=O)C1=C(C(=O)OC)[C@@H]2Nc3ccccc3[C@@]23C[C@@H](C(=O)OC)N(S(=O)(=O)c2ccc(OC)cc2)C3=N1	x	0%	-5%	-5%[13.5 µM]	x
SMILES	IMPase inh	IMPase Li cell	HPGD inh	ALDH1A1 inh	PNC assembly inh
Cc1cccc(-c2ccc(C=Nc3c(C)n(C)n(-c4ccccc4)c3=O)o2)c1	-9	-15%[38.3 µM]	-27%	11µM*	7
CC(C)CC1=NN2C(=N)/C(=C\c3coc4ccccc4c3=O)C(=O)N=C2S1	x	2%	x	11µM*	x
C/C(=N\NS(=O)(=O)c1ccc(C)cc1)c1ccc(Br)s1	-5	10%[38.3 µM]	-10%	u	24
CC(C)CO/N=C1/C[C@@H](O)[C@@H](O)[C@@H]2[C@@H]3C(=O)N(C(C)(C)C)C(=O)[C@H]3CC[C@H]12	x	x	x	8%[13.5 µM]	x
CC(C)(C)C1CCc2sc(C(=O)NNC(=O)CCl)cc2C1 (configuration not stated)	x	10%	x	3.2µM*	x
CS(=O)(=O)N1CCC(C(=O)NCCC2=CCCCC2)CC1	-3	29%[38.3 µM]	-4%	u	-14
CCOc1ccccc1-n1c(SCC(N)=O)nc2ccccc2c1=O	2	-3%[38.3 µM]	-5%	9%	-106*
Cc1ccc(CNC(=O)CCS(=O)(=O)c2cccc3nonc23)cc1	18	-4%[38.3 µM]	4%	40µM*	28
O=C(NC(=S)NCc1ccccc1)c1ccccc1F	3	-6%[38.3 µM]	-25%	32µM*	44
Cc1cc(=O)c2c(O)c3c(O)cc(=O)c4c3c3c(cc(O)c1c23)C(C)(C)C=4O	x	-19%	-12%	1%	x
CCOc1ccc(NC(=S)NCc2ccc3[nH]c(C)cc3c2)cc1	x	-1%	x	-2%	x
COc1ccc2c(c1-c1c3c(cc(Br)c1OC)CCCC3)CCCC2	x	-5%	-10%	1%	x
Cc1ccc(-c2nn(-c3ccccc3)cc2/C=C(\C#N)c2cccc(C#N)c2)o1	12	22%[38.3 µM]	-9%	22µM*	56
CCC(/C=C/C(C)C1CCC2C3CCC4=CC(=O)CC[C@@]4(C)C3CC[C@@]12C)C(C)C (some centres not stated)	x	4%	-11%	8%	x
COc1ccccc1-c1noc(CCC(=O)Nc2ccccc2Cl)n1	-10	5%	25µM*	28µM*	u
Cc1cccc(C(C(N)=O)c2ncc(C(F)(F)F)cc2Cl)c1 (configuration not stated)	x	-2%	x	1%	x
CCCCNC(=O)CC1Nc2cc(C)c(C)cc2NC1=O (configuration not stated)	3	x	x	x	x
Cn1c2ccccc2c2ncn(CCN3CCOCC3)c(=O)c21	8	x	x	u	-87*
C=C1c2cccc(C(F)(F)F)c2O[C@H](C(=O)OCC)[C@@H]1CCCCCC	x	3%	0%	4%	x
COC(=O)c1ccc(C(=S)N2CCOCC2)cc1	0	-9%	28µM*	10µM*	10
Cc1ccc(C(=O)N2c3ccc(C)cc3C(C)(c3ccccc3)CC2(C)C)cc1 (configuration not stated)	4	x	x	x	x
COCc1cc(=O)[nH]c(/N=C(\N)Nc2ccc(C)cc2)n1	-5	24%[38.3 µM]	-10%	-2%	48
CN1C(=S)SC(C)(NO)C1(C)C (configuration not stated)	-4	22%[38.3 µM]	-27%	0.79µM*	u
O=C(O)CCC(=O)CCC(=O)c1ccc(Cl)cc1	1	-5%[38.3 µM]	-17%	-1%	-1
c1ccc(-n2ncc3c(NCc4cccs4)ncnc32)cc1	8	15%[38.3 µM]	5µM*	u	8
C=CCn1c(O)c(N=NC(=S)Nc2ccc(OC)cc2)c2ccccc21	x	2%	-14%	u	-6
O=C(NCC1CCCO1)c1ccc(COCC(F)(F)C(F)F)cc1 (configuration not stated)	-8[1.84 µM]	13%[38.3 µM]	14µM*	-1%	52
